Inconclusive results are not listed. Activity calls are given as the source filed them. The calls were made as follows, unless noted: active = hit-call score of the fitted dose curve at least 0.9, where 1 is the maximum; inactive = score below 0.9.
Experiments:
[1] = TOX21_p53_BLA_p2_viability: Viability Assessment in the Tox21 HCT-116 p53 Agonism Beta-lactamase Assay, Phase 2 (AID 2283591; active = hit-call score of the fitted dose curve at least 0.9, where 1 is the maximum;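 also: compound exposure lasted 16 h at 37 °C; actives lower the ATP signal meaning cytotoxicity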)
Method in brief: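 Cytotoxicity readout: CellTiter-Glo ATP luminescence, 30 min at room temperature, after the beta-lactamase read. Cells were HCT116 exposed 16 h at 37C to compounds pin-transferred at 217-fold dilution from DMSO stocks.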

[2] = target: Cellular tumor antigen p53 (Homo sapiens) (UniProt P04637); assay: TOX21_p53_BLA_p2_ratio: Tox21 HCT-116 p53 Agonism Beta-lactamase Assay, Ratio, Phase 2 (AID 2283592; active = hit-call score of the fitted dose curve at least 0.9, where 1 is the maximum)
Method in brief: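 DMSO-normalized, positive-direction endpoint derived from the 460 nm/530 nm FRET ratio in HCT116 p53 beta-lactamase reporter cells exposed 16 h at 37C and loaded with CCF4-AM for 2 h.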

[3] = TOX21_p53_BLA_p3_viability: Viability Assessment in the Tox21 HCT-116 p53 Agonism Beta-lactamase Assay, Phase 3 (AID 2283593; active = hit-call score of the fitted dose curve at least 0.9, where 1 is the maximum;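 also: cells exposed to compound for 16 h before reading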)
Method in brief: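 Cellular ATP was quantified by CellTiter-Glo luminescence, read after 30 min at room temperature. Beforehand, HCT116 cells (4000/well) received compound 5 h post-seeding, 217-fold diluted from DMSO, then incubated 16 h at 37C.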

[4] = target: Cellular tumor antigen p53 (Homo sapiens) (UniProt P04637); assay: TOX21_p53_BLA_p3_ratio: Tox21 HCT-116 p53 Agonism Beta-lactamase Assay, Ratio, Phase 3 (AID 2283596; active = hit-call score of the fitted dose curve at least 0.9, where 1 is the maximum)
Method in brief: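 Cells were seeded at 4000/well, rested 5 h at 37C, then dosed with DMSO compound solutions (217-fold dilution) for 16 h. CCF4-AM substrate was loaded for 2 h at room temperature, and the 460/530 nm emission ratio was fitted for gain of signal versus DMSO.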

[5] = TOX21_p53_BLA_p4_viability: Viability Assessment in the Tox21 HCT-116 p53 Agonism Beta-lactamase Assay, Phase 4 (AID 2283597; active = hit-call score of the fitted dose curve at least 0.9, where 1 is the maximum;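 also: hits lower the luminescence signal meaning cytotoxicity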)
Method in brief: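 In this multiplexed secondary endpoint, HCT116 cells (4000 per well, compound at 5 h, 16 h treatment) received CellTiter-Glo after the beta-lactamase read. Luminescence after 30 min RT reflects ATP, and falling signal marks cytotoxicity.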

[6] = target: Cellular tumor antigen p53 (Homo sapiens) (UniProt P04637); assay: TOX21_p53_BLA_p4_ratio: Tox21 HCT-116 p53 Agonism Beta-lactamase Assay, Ratio, Phase 4 (AID 2283601; active = hit-call score of the fitted dose curve at least 0.9, where 1 is the maximum)
Method in brief: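 Signal is the blue/green (460nm/530nm) ratio of cleaved versus uncleaved CCF4-AM substrate, read after 2 h substrate loading. Cells were HCT116 carrying the p53-responsive beta-lactamase reporter, dosed 16 h at 37C, 5% CO2; CellTiter-Glo measured in parallel.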

[7] = CCTE_Shafer_MEA_dev_firing_rate_mean: CCTE's Neural Network Formation Assay for Mean Firing Rate, Shafer Lab (AID 2284031)
Method in brief: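 Steps: seed rat cortical cells (1.5 x 10^5/well) with laminin on PEI-coated MEA; dose day 0; record DIV 5/7/9/12, full media and compound exchange after DIV 5 and 9 recordings; compute well-mean firing rate AUC.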

[8] = CCTE_Shafer_MEA_dev_per_burst_spike_percent: CCTE's Neural Network Formation Assay for Percent of Spikes in a Burst, Shafer Lab (AID 2284032)
Method in brief: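 Value is trapezoidal AUC over recordings on days 5, 7, 9 and 12 of the well-mean fraction of spikes falling in single-electrode bursts; rat cortical cultures exposed continuously from plating, treatment renewed DIV 5 and 9, fitted downward against DMSO.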

[9] = CCTE_Shafer_MEA_dev_active_electrodes_number: CCTE's Neural Network Formation Assay for Number of Active Electrodes, Shafer Lab (AID 2284040; active = hit-call score of the fitted dose curve at least 0.9, where 1 is the maximum)
Method in brief: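 Counts electrodes per well firing at least 5 spikes/min, recorded on days 5, 7, 9 and 12 in rat cortical cultures dosed continuously from plating (treatment refreshed DIV 5, 9). Value is the area under the curve over recordings, fitted downward relative to DMSO.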

[10] = CCTE_Shafer_MEA_dev_burst_rate: CCTE's Neural Network Formation Assay for Burst Rate, Shafer Lab (AID 2284042)
Method in brief: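 Primary rat cortical neurons on PEI-coated 48-well MEA plates (laminin added with cells at plating) (16 electrodes/well), exposed from plating to day 12, dosing renewed at DIV 5 and 9. Burst rate averaged over active electrodes, recorded DIV 5, 7, 9, 12, summarized as AUC; loss versus DMSO.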

[11] = CCTE_Shafer_MEA_dev_bursting_electrodes_number: CCTE's Neural Network Formation Assay for Number of Bursting Electrodes, Shafer Lab (AID 2284043; active = hit-call score of the fitted dose curve at least 0.9, where 1 is the maximum)
Method in brief: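 Number of electrodes reaching ≥1 burst every 2 min was recorded at DIV 5, 7, 9 and 12 and collapsed as trapezoidal area under the curve. Cultures were rat cortical neurons on MEA plates, dosed continuously from plating with medium and treatment refreshed on DIV 5 and 9.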

[12] = CCTE_Shafer_MEA_dev_per_burst_interspike_interval: CCTE's Neural Network Formation Assay for Burst Interspike Interval, Shafer Lab (AID 2284044)
Method in brief: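 Spontaneous activity of maturing rat cortical networks is recorded on DIV 5, 7, 9 and 12 under chronic compound exposure beginning at plating. Endpoint: burst interspike interval well-mean, collapsed into trapezoidal AUC and fitted in the negative direction relative to DMSO.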

[13] = CCTE_Shafer_MEA_dev_burst_duration_mean: CCTE's Neural Network Formation Assay for Mean Burst Duration, Shafer Lab (AID 2284045)
Method in brief: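 Mean single-electrode burst duration (first to last spike), averaged over bursting electrodes per well, then integrated as area-under-curve across recordings at days 5, 7, 9 and 12. Rat cortical cultures on MEAs, compound present from plating, refreshed at feeds.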

[14] = CCTE_Shafer_MEA_dev_interburst_interval_mean: CCTE's Neural Network Formation Assay for Mean Interburst Interval, Shafer Lab (AID 2284046);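 also: well-mean interburst interval of bursting electrodes as AUC over four recording days; curve fitted for decrease in interburst interval relative to DMSO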
Method in brief: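 Recordings on days 5, 7, 9 and 12 give well-mean interburst interval across actively bursting electrodes, summarized as area under the curve. Cultures: rat cortical neurons, continuous exposure from day 0, compound renewed at feeds; decrease analyzed versus DMSO.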

[15] = CCTE_Shafer_MEA_dev_inter_network_spike_interval_mean: CCTE's Neural Network Formation Assay for Mean Inter-network Spike Interval, Shafer Lab (AID 2284047)
Method in brief: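 Primary rat cortical neurons on 16-electrode MEA wells, exposed from plating day 0 through DIV 12, compound renewed at DIV 5 and 9 media changes. Mean interval between network-spike peaks recorded DIV 5, 7, 9, 12; collapsed as trapezoidal AUC, fitted downward versus DMSO.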

[16] = CCTE_Shafer_MEA_dev_network_spike_number: CCTE's Neural Network Formation Assay for Number of Network Spikes, Shafer Lab (AID 2284048);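 also: synchronized bursts across electrodes counted on days 5 7 9 12 and integrated as AUC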
Method in brief: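 Number of network spikes (coordinated firing across electrodes) recorded on days 5, 7, 9 and 12 and summarised as area under the curve. Rat cortical cultures on MEA, continuous compound exposure with full medium/treatment exchange at DIV 5 and 9.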

[17] = CCTE_Shafer_MEA_dev_network_spike_peak: CCTE's Neural Network Formation Assay for Mean Number of Electrodes in Network Spike, Shafer Lab (AID 2284049)
Method in brief: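 Rat cortical primary culture, 1.5 x 10^5 cells/well, 48-well MEA (16 electrodes/well). Dosing day 0 through DIV 12, full media/compound exchange DIV 5, 9. AxIS adaptive spike detection; AUC over days 5/7/9/12; loss-of-signal vs DMSO.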

[18] = CCTE_Shafer_MEA_dev_spike_duration_mean: CCTE's Neural Network Formation Assay for Mean Spike Duration, Shafer Lab (AID 2284051);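 also: mean network spike duration pooled as area under curve over DIV 5 to 12 recordings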
Method in brief: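 Primary rat cortical neurons on 16-electrode MEA wells (PEI-coated, laminin in plating drop), exposed from plating through DIV 12 with compound renewed at DIV 5 and 9. Mean network-spike duration recorded DIV 5, 7, 9, 12; trapezoidal AUC across days, DMSO baseline.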

[19] = CCTE_Shafer_MEA_dev_network_spike_duration_std: CCTE's Neural Network Formation Assay for Standard Deviation of Network Spike Duration, Shafer Lab (AID 2284052);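 also: hits are decreases in network spike duration SD versus DMSO vehicle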
Method in brief: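 Primary rat cortical neurons on PEI-coated 16-electrode MEA wells, exposed from plating day 0 through day 12 with compound renewed at DIV 5 and 9. Network spike duration SD recorded on days 5, 7, 9, 12, collapsed as trapezoidal AUC; loss-of-signal fit versus DMSO.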

[20] = CCTE_Shafer_MEA_dev_per_network_spike_spike_number_mean: CCTE's Neural Network Formation Assay for Mean Number of Spikes in a Network Spike, Shafer Lab (AID 2284053)
Method in brief: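 Primary rat cortical neurons on 48-well, 16-electrode MEA plates were exposed from plating to DIV 12, with dosing renewed on DIV 5 and 9. Spikes per network spike (0.05 s peak window) were recorded on DIV 5, 7, 9 and 12 and collapsed as trapezoidal AUC versus DMSO.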

[21] = CCTE_Shafer_MEA_dev_per_network_spike_spike_percent: CCTE's Neural Network Formation Assay for Percent of Spikes in a Network Spike, Shafer Lab (AID 2284054)
Method in brief: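 Metric: fraction of spikes falling in a 0.05 s window at network-spike peaks. Recordings were made on days 5, 7, 9 and 12 and collapsed by trapezoidal AUC. Cultures were rat cortical neurons on MEA plates, dosed continuously from plating, re-dosed at media changes.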

[22] = UKN5_HCS_SBAD2_cell_viability: Viability Assessment in the University of Konstanz (UKN) Leist Lab Neurite Outgrowth Assay in human iPSC-derived immature Dorsal Root Ganglia Neurons (UKN5) (AID 2284056)
Method in brief: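 iPSC-derived immature peripheral neurons (SBAD2) seeded on Matrigel with CHIR99021, SU5402 and DAPT, dosed 1 h later for 24 h. Viability from Hoechst H-33342 and calcein-AM live staining, high-content imaging; bidirectional fit versus DMSO.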

[23] = CCTE_Shafer_MEA_dev_LDH: CCTE's Lactate Dehydrogenase Assay for Cytotoxicity in the Neural Network Formation Assay, Shafer Lab (AID 2284068; active = hit-call score of the fitted dose curve at least 0.9, where 1 is the maximum;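 also: exposure for twelve days from plating with re-dosing on DIV 5 and 9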)
Method in brief: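 Primary rat cortical neurons were plated on PEI/laminin MEA plates and exposed from day 0 for twelve days, with compound renewed at DIV 5 and 9. Cytotoxicity was determined by spectrophotometric LDH assay relative to DMSO.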

[24] = UKN5_HCS_SBAD2_neurite_outgrowth: University of Konstanz (UKN) Leist Lab Neurite Outgrowth Assay in human iPSC-derived immature Dorsal Root Ganglia Neurons (UKN5) (AID 2284070); details: actives raise or lower the signal
Method in brief: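 Thaw, seed on Matrigel (100.000 cells/cm2), dose 1 h later; at 23 h live-stain with H-33342 and calcein-AM for 60 min; image at 24 h. Neurite area fitted bidirectionally vs DMSO.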

[25] = CCTE_Shafer_MEA_dev_mutual_information_norm: CCTE's Neural Network Formation Assay for Mutual Information Normalization, Shafer Lab (AID 2284091)
Method in brief: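 Shared information across electrodes, tracked on days 5, 7, 9 and 12 of network development and collapsed as trapezoidal area under the curve. Rat cortical cultures were treated continuously from plating, with treatment renewed at feeds on DIV 5 and 9; DMSO baseline, negative-direction fit.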

[26] = CCTE_Shafer_MEA_dev_correlation_coefficient_mean: CCTE's Neural Network Formation Assay for Mean Correlation Coefficient, Shafer Lab (AID 2284093)
Method in brief: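 Spontaneous activity recorded on days 5, 7, 9 and 12 post-plating; pairwise spike correlations are averaged across active electrodes and collapsed to an area-under-curve. Rat cortical cultures are dosed from plating through 12 days, with compound renewed at media changes.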

[27] = UKN2_HCS_IMR90_neural_migration: University of Konstanz (UKN) Leist Lab Neural Crest Cell Migration Assay in human induced IMR90 Pluripotent Stem Cells (UKN2) (AID 2284204); details: actives raise or lower the signal
Method in brief: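 High-content imaging of calcein-AM and Hoechst stained cells quantifies migration into a stopper-defined gap after 24 h compound exposure. Neural crest cells from IMR90 iPSC migrated 24 h in EGF/FGF N2-S medium before dosing; DMSO baseline.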

[28] = UKN4_HCS_LUHMES_neurite_outgrowth: University of Konstanz (UKN) Leist Lab Neurite Outgrowth Assay in human LUHMES cells (UKN4) (AID 2284206); details: actives raise or lower the signal
Method in brief: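 Human LUHMES cells were differentiated for two days, replated and treated with chemicals for 24 h. Neurite outgrowth was quantified as calcein-stained neurite area by HCS imaging, fitted bidirectionally relative to DMSO.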

Measured: outcome

Cellular tumor antigen p53 (Homo sapiens), sequence (P04637 whole entry, looked up): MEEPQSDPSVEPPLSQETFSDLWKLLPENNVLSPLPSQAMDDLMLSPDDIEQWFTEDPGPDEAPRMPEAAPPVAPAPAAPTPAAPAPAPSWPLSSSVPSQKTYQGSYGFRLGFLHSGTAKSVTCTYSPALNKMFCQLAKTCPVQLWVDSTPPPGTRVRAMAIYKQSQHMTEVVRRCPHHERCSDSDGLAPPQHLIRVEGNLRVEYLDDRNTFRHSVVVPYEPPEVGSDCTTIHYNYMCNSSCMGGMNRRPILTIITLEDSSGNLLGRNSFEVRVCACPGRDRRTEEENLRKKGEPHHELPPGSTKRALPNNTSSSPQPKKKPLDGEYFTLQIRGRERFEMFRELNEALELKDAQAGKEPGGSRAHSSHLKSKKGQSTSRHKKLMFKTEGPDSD

CC(C)(C)NCC(O)c1cc(O)cc(O)c1 (stereo not drawn)
inactive: all assays above
